Each structure is given as a SMILES string. Results filed as inconclusive are left out. Where a call stands in place of a potency, no number is given. A number with no mark means an inactive call. Active and inactive are the calls of the source. Calls follow the shape of the dose curve; as a rule, active = well fitted inhibition curve with a large enough effect; inconclusive = small, poorly fitted or top-dose-only effect; inactive = no such curve, though single readings can be large or run the other way.

In one assay the target is Rap guanine nucleotide exchange factor 4 (Homo sapiens) (UniProt Q8WZA2). The assay can be described thus: Confirmatory qHTS for antagonist of cAMP-regulated guanine nucleotide exchange factor 4 (EPAC2) (AID 1645885). Also: nearly all actives have a fitted effect of over 25% in size. Also: potency is read from the fitted curve at half-maximal effect. The note with it: EPAC2 Rap1B-BODIPY-GDP exchange fluorescence, biochemical; series mostly up to 114 µM.
Rap guanine nucleotide exchange factor 4 (Homo sapiens), sequence (Q8WZA2 whole entry, looked up): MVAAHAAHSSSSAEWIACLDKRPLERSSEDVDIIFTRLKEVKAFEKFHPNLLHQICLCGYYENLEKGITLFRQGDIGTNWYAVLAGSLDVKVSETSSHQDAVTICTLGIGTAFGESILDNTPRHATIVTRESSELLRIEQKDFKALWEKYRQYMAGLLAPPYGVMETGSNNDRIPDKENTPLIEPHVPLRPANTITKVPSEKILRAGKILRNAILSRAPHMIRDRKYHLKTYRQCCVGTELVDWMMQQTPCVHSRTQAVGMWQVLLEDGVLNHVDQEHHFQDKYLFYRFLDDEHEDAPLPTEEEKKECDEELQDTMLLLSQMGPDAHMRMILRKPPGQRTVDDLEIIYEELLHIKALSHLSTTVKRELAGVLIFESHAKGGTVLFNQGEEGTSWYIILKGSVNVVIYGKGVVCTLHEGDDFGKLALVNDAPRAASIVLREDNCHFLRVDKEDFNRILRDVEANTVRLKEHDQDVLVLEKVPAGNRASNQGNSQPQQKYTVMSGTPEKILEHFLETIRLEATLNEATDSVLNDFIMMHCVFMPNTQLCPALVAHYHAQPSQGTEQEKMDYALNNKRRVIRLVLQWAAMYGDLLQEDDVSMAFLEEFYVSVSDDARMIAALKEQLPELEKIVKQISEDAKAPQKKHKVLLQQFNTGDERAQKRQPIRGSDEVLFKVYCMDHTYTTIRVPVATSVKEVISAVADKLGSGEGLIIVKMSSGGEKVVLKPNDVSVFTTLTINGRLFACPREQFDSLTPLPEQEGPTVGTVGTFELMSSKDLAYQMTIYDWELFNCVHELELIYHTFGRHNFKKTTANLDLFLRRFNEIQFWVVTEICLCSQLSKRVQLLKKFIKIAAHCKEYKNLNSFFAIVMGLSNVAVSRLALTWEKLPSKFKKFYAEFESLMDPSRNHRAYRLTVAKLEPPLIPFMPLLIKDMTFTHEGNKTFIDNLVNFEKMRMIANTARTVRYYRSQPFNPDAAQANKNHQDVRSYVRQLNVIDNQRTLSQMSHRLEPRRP
Regarding `CCOC(=O)[C@]12Cc3cc(C)ccc3[C@H]1N(C1CCCCC1)C(=O)c1ccccc12`, the activity change, negative = inhibition was -27.9% [at 12.7 µM]. `Cc1c(NS(=O)(=O)c2ccccc2)ccc([N+](=O)[O-])c1Cl`: the Potency result is “inactive”. In the case of `CCCSc1nc2ccccc2c(=O)n1-c1ccccc1OC`, the activity change, negative = inhibition was 34.1% [at 12.7 µM]. As to `CC(Cc1ccc(O)cc1)NCC(O)c1ccc(O)c(O)c1` (stereo not given), the activity change, negative = inhibition was -0.704% [at 12.7 µM]. For `Cc1c2cnn(CC(=O)N3CCC4(CC3)OCCO4)c(=O)c2c(C)n1Cc1ccc(F)cc1`, the Potency result was “inactive”. Turning to `CCOC(=O)[C@]12Cc3cc(C)ccc3[C@H]1N(Cc1ccccc1)C(=O)c1ccccc12`, the Potency result is “inactive”. `CCN(CC)c1ccc(N=Cc2c(O)n(CCC3=CCCCC3)c(=O)[nH]c2=O)cc1`: the Potency entry was “inactive”. On the same count and under the same terms, as for `O=c1[nH]c(O)c(C=Nc2ccccc2Sc2ccccc2)c(=O)[nH]1`, the entry is “inactive”; as for `COc1ccc(C(SCC(NC(=O)OCc2ccccc2)C(=O)O)c2ccc(OC)cc2)cc1` (stereo not given), “inactive”. In the case of `O=C1NC(=O)N(c2cccc(Cl)c2)C(=O)/C1=C\c1ccc(Sc2nc3ccccc3[nH]2)o1`, the activity change, negative = inhibition was 0.757% [at 12.7 µM]. Turning to `CCN1C(=O)C(=C/C=C/c2ccco2)C(=O)N(CC)C1=S`, the Potency entry is “inactive”.

For the compound `COC(=O)C1=C(c2cc3ccccc3s2)C[C@@H]2CC[C@H]1N2C(=O)NC1CC1`, the Potency entry is “inactive”. As to `Cc1cc(/C=C2\C(=O)NC(=O)N(c3ccc(Cl)cc3)C2=O)c(C)n1-c1sc2c(c1C#N)CCCC2`, the activity change, negative = inhibition is -14.9% [at 12.7 µM].

`COc1cccc(-n2c(/C=C/c3ccc(O)c(O)c3)nc3ccccc3c2=O)c1`: the activity change, negative = inhibition was -22.6% [at 12.7 µM]. Consider `N#CC(C#N)=NNc1ccc(S(N)(=O)=O)cc1`, for which the activity change, negative = inhibition was 1.67% [at 12.7 µM]. For the compound `Cc1ccc(N2C(=O)NC(=O)/C(=C\c3cc(C)n(-c4sc5c(c4C#N)CCCC5)c3C)C2=O)cc1`, the Potency result was “inactive”. On to `Cc1ccc(N2C(=O)NC(=O)/C(=C\C=C\c3ccco3)C2=O)cc1`, for which the Potency entry is “inactive”. `Cc1ccc(CN2CCCN(Cc3ccccc3C)S2(=O)=O)cc1`: the Potency entry was “inactive”. On the same count and under the same terms, the same measure for `O=C1NC(=S)N(c2ccccc2)C(=O)/C1=C/c1ccco1`: “inactive”; for `Cc1cc(OC(C)C(=O)N[C@H](C(=O)O)c2ccccc2)c2c3c(c(=O)oc2c1)CCC3` (stereo not given in full): 42.6 µM (active); for `CCOC(=O)[C@]12Cc3cc(OC)ccc3[C@H]1N(Cc1ccccc1)C(=O)c1cc(F)c(F)cc12`: “inactive”. Regarding `COC(=O)c1cn(Cc2ccc(F)cc2)c2ccccc12`, the Potency entry was “inactive”.

Regarding `CCCCn1c(NS(=O)(=O)c2ccc(C)cc2)c(C(=O)OCC)c2nc3ccccc3nc21`, the Potency was 23.9 µM (active). Regarding `O=C1NC(=O)N(Cc2ccccc2)C(=O)/C1=C/C=C/c1ccco1`, the activity change, negative = inhibition is -1.14% [at 12.7 µM]. With `O=C(O)CC1OCC=C2CN3CCC45C6=CC(=O)C(=O)C([N+](=O)[O-])=C6NC4C1C2CC35` (stereo not given), the Potency result was “inactive”. Same read-out and setting: as for `COc1ccc(-n2c(O)c(/C=C3\C=Nc4ccc(Br)cc43)c(=O)[nH]c2=O)c(OC)c1`, the entry is “inactive”. Consider `Cc1ccc(C)c(Cn2c(C(=O)O)c(C=O)c3ccccc32)c1`, for which the activity change, negative = inhibition is 3.6% [at 12.7 µM]. Same read-out and setting: as for `O=C1NCN(c2ccccc2)C12CCN(C(c1cc3ccccc3o1)c1nnnn1C1CCCC1)CC2` (stereo not given), the figure is -12.5% [at 12.7 µM]. Consider `CCCNC(=O)N1[C@H]2CC[C@@H]1C(C(=O)OC)=C(c1ccc(F)cc1OCc1ccccc1)C2`, for which the Potency entry was “inactive”. Turning to `Nc1c(C(=O)Nc2ccc(Br)cc2F)sc2nc3c(cc12)N1CCC3CC1`, the activity change, negative = inhibition was -17.9% [at 12.7 µM]. `CCOC(=O)c1cc(CC)sc1/N=C/c1c(O)[nH]c(=S)[nH]c1=O`: the Potency result was “inactive”. Turning to `CCOC(=O)[C@]12Cc3cc(Cl)ccc3[C@H]1N(C1CCCCC1)C(=O)c1ccccc12`, the Potency result was “inactive”.

For the compound `CCOC(=O)[C@]12Cc3ccccc3[C@H]1N(C1CCCCC1)C(=O)c1cc(OC)ccc12`, the Potency entry was “inactive”. Consider `CCOC(=O)[C@]12Cc3ccc(C)cc3[C@H]1N(C1CCCCC1)C(=O)c1cc(OC)ccc12`, for which the Potency result was “inactive”. Take `COC(=O)c1cn(C(=O)c2cccc3ccccc23)c2ccccc12`: the Potency result is “inactive”. Consider `COCCCn1c(N)c(C(=O)NCCC(C)C)c2nc3ccccc3nc21`, for which the activity change, negative = inhibition is -14.1% [at 12.7 µM]. For the compound `Oc1c(Cl)cccc1Cc1cc(Cl)cc(Cl)c1O`, the Potency result was “inactive”.

On to `CN(C)CC(C(=O)Cc1ccccc1)c1ccccc1` (stereo not given), for which the Potency result was “inactive”.

The target in a further assay is Rap guanine nucleotide exchange factor 3 (Homo sapiens) (UniProt O95398). The assay can be described thus: Counterscreen qHTS for antagonist of cAMP-regulated guanine nucleotide exchange factor 3 (EPAC1) (AID 1645888). As to conditions: Rap1B-BODIPY-GDP nucleotide exchange, fluorescence; series mostly up to 154 µM. The procedure, abridged: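 Measured: fluorescence of BODIPY-GDP bound to Rap1B, which falls as exchange proceeds. Conditions include 50 uM competing GDP, 5 and 30 min reads, and a later cAMP challenge for antagonist detection.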
Rap guanine nucleotide exchange factor 3 (Homo sapiens), sequence (O95398 whole entry, looked up): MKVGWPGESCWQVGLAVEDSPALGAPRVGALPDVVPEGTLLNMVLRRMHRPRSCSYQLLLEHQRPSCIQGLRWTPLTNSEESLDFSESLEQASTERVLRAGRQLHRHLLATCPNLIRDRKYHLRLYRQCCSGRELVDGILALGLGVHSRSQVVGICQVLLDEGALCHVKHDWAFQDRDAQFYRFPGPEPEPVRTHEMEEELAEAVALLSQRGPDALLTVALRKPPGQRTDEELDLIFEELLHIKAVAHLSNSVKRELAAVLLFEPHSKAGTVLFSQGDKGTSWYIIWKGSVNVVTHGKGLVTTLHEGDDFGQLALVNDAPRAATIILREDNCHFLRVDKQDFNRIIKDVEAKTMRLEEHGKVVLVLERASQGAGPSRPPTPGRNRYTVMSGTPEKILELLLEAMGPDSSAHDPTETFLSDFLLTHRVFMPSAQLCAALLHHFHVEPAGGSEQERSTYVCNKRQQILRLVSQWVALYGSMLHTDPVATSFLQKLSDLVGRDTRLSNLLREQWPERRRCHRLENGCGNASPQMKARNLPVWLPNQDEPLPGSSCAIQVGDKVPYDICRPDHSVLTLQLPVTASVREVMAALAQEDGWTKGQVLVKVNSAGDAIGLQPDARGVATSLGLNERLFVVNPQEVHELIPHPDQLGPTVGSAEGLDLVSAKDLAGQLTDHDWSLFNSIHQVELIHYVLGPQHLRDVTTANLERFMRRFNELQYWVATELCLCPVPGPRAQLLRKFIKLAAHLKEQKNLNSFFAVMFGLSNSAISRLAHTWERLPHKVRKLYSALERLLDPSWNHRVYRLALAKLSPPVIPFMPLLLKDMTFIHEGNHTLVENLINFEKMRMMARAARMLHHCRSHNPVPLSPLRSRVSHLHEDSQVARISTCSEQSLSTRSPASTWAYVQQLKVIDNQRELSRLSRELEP
Regarding `Cc1c(NS(=O)(=O)c2ccccc2)ccc([N+](=O)[O-])c1Cl`, the compound was called inactive.

Regarding `CCCSc1nc2ccccc2c(=O)n1-c1ccccc1OC`, the compound was classed as inactive. As for `CC(Cc1ccc(O)cc1)NCC(O)c1ccc(O)c(O)c1` (stereo not given), the activity change, negative = inhibition is 6.78% [at 30.8 µM]. In the case of `Cc1c2cnn(CC(=O)N3CCC4(CC3)OCCO4)c(=O)c2c(C)n1Cc1ccc(F)cc1`, the call was inactive. For the compound `CCOC(=O)[C@]12Cc3cc(C)ccc3[C@H]1N(Cc1ccccc1)C(=O)c1ccccc12`, the outcome was inactive. Still for that read-out and setting: as for `CCN(CC)c1ccc(N=Cc2c(O)n(CCC3=CCCCC3)c(=O)[nH]c2=O)cc1`, the entry is “inactive”; as for `O=c1[nH]c(O)c(C=Nc2ccccc2Sc2ccccc2)c(=O)[nH]1`, “inactive”. For `COc1ccc(C(SCC(NC(=O)OCc2ccccc2)C(=O)O)c2ccc(OC)cc2)cc1` (stereo not given), the compound was classed as inactive. Turning to `O=C1NC(=O)N(c2cccc(Cl)c2)C(=O)/C1=C\c1ccc(Sc2nc3ccccc3[nH]2)o1`, the activity change, negative = inhibition was 2.39% [at 30.8 µM]. Consider `CCN1C(=O)C(=C/C=C/c2ccco2)C(=O)N(CC)C1=S`, for which the call was inactive. Take `COC(=O)C1=C(c2cc3ccccc3s2)C[C@@H]2CC[C@H]1N2C(=O)NC1CC1`: the call was inactive. For the compound `Cc1cc(/C=C2\C(=O)NC(=O)N(c3ccc(Cl)cc3)C2=O)c(C)n1-c1sc2c(c1C#N)CCCC2`, the activity change, negative = inhibition is -13.5% [at 30.8 µM]. In the case of `COc1cccc(-n2c(/C=C/c3ccc(O)c(O)c3)nc3ccccc3c2=O)c1`, the activity change, negative = inhibition is 2.65% [at 30.8 µM].

With `N#CC(C#N)=NNc1ccc(S(N)(=O)=O)cc1`, the activity change, negative = inhibition was -8.77% [at 30.8 µM]. In the case of `Cc1ccc(N2C(=O)NC(=O)/C(=C\c3cc(C)n(-c4sc5c(c4C#N)CCCC5)c3C)C2=O)cc1`, the compound was called inactive. Still for that read-out and setting: as for `Cc1ccc(N2C(=O)NC(=O)/C(=C\C=C\c3ccco3)C2=O)cc1`, the entry is “inactive”; as for `Cc1ccc(CN2CCCN(Cc3ccccc3C)S2(=O)=O)cc1`, “inactive”.

Regarding `O=C1NC(=S)N(c2ccccc2)C(=O)/C1=C/c1ccco1`, the compound was classed as inactive. For `Cc1cc(OC(C)C(=O)N[C@H](C(=O)O)c2ccccc2)c2c3c(c(=O)oc2c1)CCC3` (stereo not given in full), the result was inactive. Same read-out and setting: the same measure for `CCOC(=O)[C@]12Cc3cc(OC)ccc3[C@H]1N(Cc1ccccc1)C(=O)c1cc(F)c(F)cc12`: “inactive”. Regarding `COC(=O)c1cn(Cc2ccc(F)cc2)c2ccccc12`, the outcome was inactive.

In the case of `CCCCn1c(NS(=O)(=O)c2ccc(C)cc2)c(C(=O)OCC)c2nc3ccccc3nc21`, the compound was classed as inactive. In the case of `O=C1NC(=O)N(Cc2ccccc2)C(=O)/C1=C/C=C/c1ccco1`, the activity change, negative = inhibition was -0.901% [at 30.8 µM]. Take `O=C(O)CC1OCC=C2CN3CCC45C6=CC(=O)C(=O)C([N+](=O)[O-])=C6NC4C1C2CC35` (stereo not given): the result was inactive.

With `COc1ccc(-n2c(O)c(/C=C3\C=Nc4ccc(Br)cc43)c(=O)[nH]c2=O)c(OC)c1`, the result was inactive.

As for `Cc1ccc(C)c(Cn2c(C(=O)O)c(C=O)c3ccccc32)c1`, the activity change, negative = inhibition was -5.1% [at 30.8 µM]. Regarding `O=C1NCN(c2ccccc2)C12CCN(C(c1cc3ccccc3o1)c1nnnn1C1CCCC1)CC2` (stereo not given), the activity change, negative = inhibition was -0.487% [at 30.8 µM]. With `CCCNC(=O)N1[C@H]2CC[C@@H]1C(C(=O)OC)=C(c1ccc(F)cc1OCc1ccccc1)C2`, the call was inactive. With `Nc1c(C(=O)Nc2ccc(Br)cc2F)sc2nc3c(cc12)N1CCC3CC1`, the result was inactive. As to `CCOC(=O)c1cc(CC)sc1/N=C/c1c(O)[nH]c(=S)[nH]c1=O`, the call was inactive.

With `CCOC(=O)[C@]12Cc3cc(Cl)ccc3[C@H]1N(C1CCCCC1)C(=O)c1ccccc12`, the call was inactive. Turning to `CCOC(=O)[C@]12Cc3ccccc3[C@H]1N(C1CCCCC1)C(=O)c1cc(OC)ccc12`, the outcome was inactive. With `CCOC(=O)[C@]12Cc3ccc(C)cc3[C@H]1N(C1CCCCC1)C(=O)c1cc(OC)ccc12`, the compound was called inactive.

With `COC(=O)c1cn(C(=O)c2cccc3ccccc23)c2ccccc12`, the call was inactive. Take `COCCCn1c(N)c(C(=O)NCCC(C)C)c2nc3ccccc3nc21`: the activity change, negative = inhibition is 2.52% [at 30.8 µM].

As to `Oc1c(Cl)cccc1Cc1cc(Cl)cc(Cl)c1O`, the compound was called inactive.

Regarding `CN(C)CC(C(=O)Cc1ccccc1)c1ccccc1` (stereo not given), the compound was classed as inactive.
